Shiga inhibitor: A qHTS for Small Molecule Inhibitors of Shiga Toxin; Vero cells, Shiga toxin protein synthesis inhibition reporter; inhibition, % at 38.7 µM; 290,000 tested, 9.2% active; in the data active = inhibition mostly above about 28%, no sharp cut-off; inactive = mostly below about 43%; note: 0% is about no effect
Pf growth 96h: Primary qHTS for delayed death inhibitors of the malarial parasite plastid, 96 hour incubation; P. falciparum luciferase reporter growth, 96 h; 320,000 tested, 6.9% active; AID 504834, 2011; Potency, µM (series often up to 28.7 µM), inactives show at the top dose activity change, negative = inhibition, usual class: inhibitors; note: potency is the fitted concentration of half-maximal effect; % is set by controls: 0 for no effect and ±100 for the full control effect
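Infected RBCs, 2% Hct / 0.05% parasitemia final; luciferase-reporter P. falciparum; cpd 96 h, 37 C, 5% CO2; luciferase detection reagent; luminescence.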
HCMV antiviral: qHTS Assay for inhibitors of the human cytomegalovirus (HCMV). HFF cells, HCMV-luciferase reporter, 72 h; hits give low values. activity change, negative = inhibition, % at 57.5 µM. 410,000 tested, 4.5% active; in the data active = activity change below about -60%; inconclusive = no clear call, values can overlap the other calls; inactive = above about -39%; note: % is set by controls: 0 for no effect and ±100 for the full control effect
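Cell-based, HFFs, 1000 cells/well, 16 h 37C; cpds in DMSO + HCMV-luc, MOI 1 PFU/cell; 72 h 37C; OneGlo luminescence after 5 min RT; norm. to buffer vs Salinomycin 10uM.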
Pf growth 48h: Primary qHTS for delayed death inhibitors of the malarial parasite plastid, 48 hour incubation; P. falciparum luciferase growth in erythrocytes, 48 h; Potency, µM (doses to about 28.7 µM), without a hit: top-dose activity change, negative = inhibition, most hits filed as inhibitors; 310,000 tested, 5.9% active; AID 504832, 2011; note: potency is the fitted concentration of half-maximal effect; % is set by controls: 0 for no effect and ±100 for the full control effect
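In quantitative HTS format, infected erythrocytes bearing luciferase-reporter parasites were treated for a single generation at 37 C. Luminescence after adding detection reagent served as the growth measure.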
CHX counter: Cycloheximide Counterscreen for Small Molecule Inhibitors of Shiga Toxin. max response, %. AID 2314, 2010. 300,000 tested, 12% active. cell reporter, cycloheximide protein synthesis inhibition counterscreen; in the data active = max response mostly above about 13%, no sharp cut-off; inactive = mostly below about 14%; note: read at 38.3 µM for the half of the compounds with a filed dose; 0% is about no effect
Numbers without * were called inactive; ? = inconclusive; nt = no result shown. Hits are enriched below; roughly 20% of the tested compounds scored in any of these assays. Unless noted, calls come from the whole dose curve; as a rule, active = well fitted inhibition curve with a large enough effect; inconclusive = small, poorly fitted or top-dose-only effect, or another doubt; inactive = no such curve, though single readings can be large or run the other way.

SMILES	Shiga inhibitor	Pf growth 96h	HCMV antiviral	Pf growth 48h	CHX counter
CCOC(=O)c1sc(N/N=C/c2ccccc2)nc1C	34*	26%	67	290%	85*
COc1ccc(CNS(=O)(=O)c2ccc(N3CCCCS3(=O)=O)cc2)cc1	nt	nt	-36	nt	nt
CN(C)S(=O)(=O)c1ccc(C(=O)Nc2nc3ccccc3[nH]2)cc1	80*	281%	38	209%	36*
O=P(O)(O)CP(=O)(O)O	34	-7%	nt	12%	-3
COc1ccc(CCNC(=O)NC2CCCCC2)cc1	18	1%	31	10%	11
CCOc1ccc(N(Cc2nnc3n2CCCCC3)C(=O)Nc2cccc(C)c2)cc1	14	17%	?	-4%	-3
COc1cc(OC)cc(-c2c(-c3cccs3)c3cc(-c4ccc(SC)cc4)ccc3n2C)c1	nt	2.1µM*	-3	-79%	nt
COc1ccc(CNc2nc(NCc3ccc(OC)cc3)c3ncn(C4CCCCC4)c3n2)cc1	37*	nt	nt	nt	49*
COC(=O)C1(S(=O)(=O)c2cccc3nsnc23)CC1	-4	7%	1	-3%	-4
Cc1ccc(CNC(=O)C2CCN(C(=O)Nc3ccc(C)cc3)CC2)cc1	31	5%	-16	-13%	23
N#CC1C=Cc2ccccc2N1C(=O)c1ccccc1 (stereo not drawn)	-2	-4%	-26	-7%	-3
COc1ccncc1-c1csc(C(O)c2ccccc2)n1 (stereo not drawn)	nt	nt	-69*	nt	nt
COc1cccc(CNC(=O)COc2ccc(C(=O)c3ccccc3)cc2)c1	-5	30%	-37	19%	-6
Cc1ccc(N(C(=O)Nc2ccccc2)C2=NCC(C)S2)cc1 (stereo not drawn)	91*	-13%	32	44%	23*
CCC(Oc1ccc(Cl)cc1)C(=O)N1CC(=O)Nc2ccccc21 (stereo not drawn)	-7	?	?	?	-1
O=C1C(=C2CCCCC2)SC(=S)N1Cc1ccco1	32	-12%	-2	-27%	2
CC(C)(C)C(=O)N1CCN(c2ccc(Cl)cc2[N+](=O)[O-])CC1	33*	36%	6	24%	25*
COc1ccccc1C(=O)NNC1=C(C(=O)C(F)(F)F)CCC1	84*	3%	-100*	-1%	17*
CCN1C(=NCCOC)N[C@@H](c2cccc(C(F)(F)F)c2)C(C(=O)OC)=C1C	-7	2.1µM*	-33	-24%	0
O=[N+]([O-])c1ccc(N/N=C/c2cccc(O)c2O)cc1	nt	?	29	51%	27*
CCCCc1n[nH]c2c1C(=O)CC(C)(C)C2	-9	-9%	-85*	16%	-3
O=C(CCCCl)Oc1ccc2cc(-c3ccc4ccccc4n3)c(=O)oc2c1	9	0%	46	29%	20*
COc1ccccc1-c1noc(CSc2nc3ccc(C)cc3[nH]2)n1	nt	nt	-28	nt	nt
CCCn1nc(NC(=O)c2cccs2)c2cc3cc(OC)ccc3nc21	29*	-21%	-16	?	18*
CC1C2NC(=O)N(Cc3ccccc3)C1(C)Oc1ccccc12 (stereo not drawn)	-18	?	-20	-9%	-1
SMILES	Shiga inhibitor	Pf growth 96h	HCMV antiviral	Pf growth 48h	CHX counter
Cc1cc(C(=O)N[C@H](c2ccccc2)[C@@]2(C)C[C@@H]2[C@@H](C)C(=O)Nc2ccc3ccccc3c2)n(C)n1	-16	3.7µM*	-15	2.6µM*	-3
COc1cc(/C=C2/C(=N)N3N=C(CC(=O)N4CCOCC4)SC3=NC2=O)ccc1OC(C)c1ccccc1 (stereo not drawn)	-1	0%	-22	5%	10
COc1ccc(C(=O)NC(=S)NCc2ccccc2)cc1OC	1	10%	-31	-8%	-1
CC(Sc1nc(-c2ccccc2)c(C#N)c(=O)[nH]1)C(=O)Nc1ccc(F)cc1 (stereo not drawn)	nt	nt	-13	nt	nt
O=C(NCCCN1CCCCCC1)c1cc2c(=O)oc3ccccc3c2s1	-8	23%	5	2.9µM*	-2
CC(C)N1CN=C(Nc2nc3ccccc3o2)NC1	37*	?	49	31%	37*
C(/CCc1ccccc1)=N\Nc1nc2ccccc2[nH]1	47*	?	-23	?	27*
O=C(Nc1ccccc1)C1(c2ccccc2)CC1(Cl)Cl (stereo not drawn)	20	1.7µM*	0	3.7µM*	7
CCOC(=O)c1nn(-c2ccc(OC)cc2)c(=O)c2c(NC(=O)Cc3ccccc3)scc12	-1	nt	nt	nt	10
COc1ccc(CC(=O)NCc2ccc3c(c2)CCN3C(=O)c2cccc(C)c2)cc1	nt	nt	-14	nt	nt
COc1ccc2c(c1)O[C@@H](c1ccc3c(c1)OCO3)[C@H](OC(=O)Nc1cc(OC)c(OC)c(OC)c1)C2=O	36*	?	nt	13µM*	15*
COc1ccc(C(=O)Nc2ccc(N3CCN(C)CC3)cc2)cc1OC	48*	?	150	100%	30*
Nc1nc(CCl)nc(Nc2ccccc2)n1	71*	-55%	-91*	-29%	36*
O=C(/C=C/c1ccc(Cl)cc1)N1CCN(c2ccc([N+](=O)[O-])c(N3CCOCC3)c2)CC1	-10	10µM*	-38	?	-1
Cn1c(=O)c2c(nc(SCC(=O)NCc3ccc4c(c3)OCO4)n2Cc2ccc(Cl)cc2)n(C)c1=O	1	-10%	-22	9.3µM*	-1
CCOC(=O)N1CCN(C(=O)c2cccn3c(=O)c4cc(Br)ccc4nc23)CC1	-16	14%	17	-14%	-3
Cn1c(=O)[nH]c(=O)c2c1nc(Br)n2C/C=N/NC(=O)c1ccccc1	55*	34%	23	7%	39*
O=C(OCc1c(-c2ccccc2)ncc2ccccc12)c1ccco1	nt	nt	-12	nt	nt
Cc1ccccc1C(=O)Nc1ccccc1C(=O)NC1CC1	1	-9%	-8	11%	5
Cc1c(NC(=O)COC(=O)C2(c3ccc(F)cc3)CCCC2)c(=O)n(-c2ccccc2)n1C	-1	4%	48	0%	-3
CCOC(=O)c1ccc(NC(=O)Nc2ccc3snnc3c2)cc1	nt	nt	-106*	nt	nt
Cc1ccc(Nc2nc(N)nc(CCl)n2)cc1	96*	?	-108*	?	75*
COc1ccc(/C=N/NC(=O)c2ccc(NC(=O)c3ccccc3Br)cc2)cc1	26	-5%	-91*	10%	8
COc1ccccc1-n1c(=O)c2c3c(sc2n2c(SC)nnc12)CCC3	nt	nt	-17	nt	nt
COC(=O)Nc1c(-c2ccccc2)nc2ccc(C)cn12	13	4.7µM*	?	6%	-1
Cc1cc(C)n(C2CC(=O)N(c3ccc(C)c(Cl)c3)C2=O)n1 (stereo not drawn)	7	-1%	-8	?	-2

Bioassay records deposited in PubChem by National Center for Advancing Translational Sciences (NCATS).
